Assay [1] deals with Tyrosine-protein kinase CSK (Homo sapiens) (UniProt P41240). The following applies: at 1 µM.
Assay [2] addresses T1, Discoidin domain-containing receptor 2 (Homo sapiens) (UniProt Q16832).
T1 sequence (whole entry): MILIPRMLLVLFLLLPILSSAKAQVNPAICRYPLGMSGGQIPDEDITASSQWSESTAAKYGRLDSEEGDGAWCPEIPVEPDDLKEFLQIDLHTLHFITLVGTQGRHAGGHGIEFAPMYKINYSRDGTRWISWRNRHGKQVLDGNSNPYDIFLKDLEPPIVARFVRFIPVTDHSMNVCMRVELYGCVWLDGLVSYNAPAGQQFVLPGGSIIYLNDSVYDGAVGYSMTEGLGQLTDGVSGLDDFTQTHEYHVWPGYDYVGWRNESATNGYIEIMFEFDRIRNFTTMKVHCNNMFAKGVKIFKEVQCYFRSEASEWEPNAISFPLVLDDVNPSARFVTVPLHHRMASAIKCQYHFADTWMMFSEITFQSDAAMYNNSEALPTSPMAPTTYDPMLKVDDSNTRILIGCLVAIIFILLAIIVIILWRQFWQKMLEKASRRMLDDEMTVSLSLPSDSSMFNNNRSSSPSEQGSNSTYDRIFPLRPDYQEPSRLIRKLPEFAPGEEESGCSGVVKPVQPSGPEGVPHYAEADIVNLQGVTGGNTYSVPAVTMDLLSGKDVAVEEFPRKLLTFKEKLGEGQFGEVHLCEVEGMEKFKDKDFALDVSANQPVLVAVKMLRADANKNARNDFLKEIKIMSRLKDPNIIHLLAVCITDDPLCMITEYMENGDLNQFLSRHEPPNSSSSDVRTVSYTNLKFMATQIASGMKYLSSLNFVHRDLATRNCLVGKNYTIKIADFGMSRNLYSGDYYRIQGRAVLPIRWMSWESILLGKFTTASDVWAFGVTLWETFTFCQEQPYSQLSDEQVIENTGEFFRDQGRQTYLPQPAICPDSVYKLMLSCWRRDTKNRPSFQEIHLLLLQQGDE
The following applies: at 0.1 µM.

In assay [3] the target is T1, Discoidin domain-containing receptor 2 (Homo sapiens). The note with it: at 1 µM.
Assay [4] addresses Epidermal growth factor receptor (Homo sapiens) (UniProt P00533). The note with it: at 0.1 µM.
For assay [5] the target is unchanged. The note with it: at 1 µM.
In assay [6] the test system is Epidermal growth factor receptor (Homo sapiens), P00533 [L858R]. The following applies: at 0.1 µM.
The test system is the same in assay [7]. The note with it: at 1 µM.
The test system of assay [8] is Epidermal growth factor receptor (Homo sapiens), P00533 [L861Q]. The following applies: at 0.1 µM.
Assay [9] shares this test system. The note with it: at 1 µM.
In assay [10] the test system is Epidermal growth factor receptor (Homo sapiens), P00533 [T790M]. The following applies: at 0.1 µM.
Assay [11] shares this test system. The note with it: at 1 µM.
For assay [12], the system named is Epidermal growth factor receptor (Homo sapiens), P00533 [L858R,T790M]. The note with it: at 0.1 µM.
For assay [13] the test system is unchanged. The note with it: at 1 µM.
For assay [14], the target named is Ephrin type-A receptor 2 (Homo sapiens) (UniProt P29317). The note with it: at 0.1 µM.
The target is the same in assay [15]. The following applies: at 1 µM.
In assay [16] the target is T2, Ephrin type-A receptor 3 (Homo sapiens) (UniProt P29320).
T2 sequence (whole entry): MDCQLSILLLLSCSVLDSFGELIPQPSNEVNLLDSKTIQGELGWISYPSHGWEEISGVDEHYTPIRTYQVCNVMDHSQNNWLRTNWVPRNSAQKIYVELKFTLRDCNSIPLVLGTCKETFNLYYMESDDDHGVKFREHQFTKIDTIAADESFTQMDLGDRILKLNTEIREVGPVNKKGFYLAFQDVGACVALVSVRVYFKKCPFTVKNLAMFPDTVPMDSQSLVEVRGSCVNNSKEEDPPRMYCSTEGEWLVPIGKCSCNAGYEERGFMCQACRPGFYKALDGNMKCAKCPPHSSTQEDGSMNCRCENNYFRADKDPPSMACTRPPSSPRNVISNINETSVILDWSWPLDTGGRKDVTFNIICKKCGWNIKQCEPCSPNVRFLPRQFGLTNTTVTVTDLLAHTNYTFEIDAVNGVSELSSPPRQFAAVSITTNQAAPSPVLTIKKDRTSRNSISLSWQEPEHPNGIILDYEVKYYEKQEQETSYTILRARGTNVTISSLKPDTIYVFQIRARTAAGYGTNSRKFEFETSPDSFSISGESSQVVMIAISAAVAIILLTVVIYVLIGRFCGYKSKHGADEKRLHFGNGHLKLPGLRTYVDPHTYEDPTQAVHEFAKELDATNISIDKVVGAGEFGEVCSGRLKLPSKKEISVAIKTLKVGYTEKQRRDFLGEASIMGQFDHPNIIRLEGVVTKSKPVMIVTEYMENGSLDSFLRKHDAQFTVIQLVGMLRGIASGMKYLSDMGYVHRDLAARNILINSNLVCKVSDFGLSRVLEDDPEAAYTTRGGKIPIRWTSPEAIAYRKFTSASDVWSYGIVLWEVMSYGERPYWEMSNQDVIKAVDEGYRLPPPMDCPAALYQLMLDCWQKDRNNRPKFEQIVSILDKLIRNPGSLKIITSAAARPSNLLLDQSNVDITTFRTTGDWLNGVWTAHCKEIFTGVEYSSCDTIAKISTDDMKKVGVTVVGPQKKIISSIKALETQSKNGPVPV
The note with it: at 0.1 µM.

Assay [17] deals with T2, Ephrin type-A receptor 3 (Homo sapiens). The note with it: at 1 µM.
Assay [18] concerns the target Ephrin type-A receptor 4 (Homo sapiens) (UniProt P54764). The following applies: at 0.1 µM.
For assay [19] the target is unchanged. The following applies: at 1 µM.
Assay [20] deals with T3, Ephrin type-B receptor 2 (Homo sapiens) (UniProt P29323).
T3 sequence (whole entry): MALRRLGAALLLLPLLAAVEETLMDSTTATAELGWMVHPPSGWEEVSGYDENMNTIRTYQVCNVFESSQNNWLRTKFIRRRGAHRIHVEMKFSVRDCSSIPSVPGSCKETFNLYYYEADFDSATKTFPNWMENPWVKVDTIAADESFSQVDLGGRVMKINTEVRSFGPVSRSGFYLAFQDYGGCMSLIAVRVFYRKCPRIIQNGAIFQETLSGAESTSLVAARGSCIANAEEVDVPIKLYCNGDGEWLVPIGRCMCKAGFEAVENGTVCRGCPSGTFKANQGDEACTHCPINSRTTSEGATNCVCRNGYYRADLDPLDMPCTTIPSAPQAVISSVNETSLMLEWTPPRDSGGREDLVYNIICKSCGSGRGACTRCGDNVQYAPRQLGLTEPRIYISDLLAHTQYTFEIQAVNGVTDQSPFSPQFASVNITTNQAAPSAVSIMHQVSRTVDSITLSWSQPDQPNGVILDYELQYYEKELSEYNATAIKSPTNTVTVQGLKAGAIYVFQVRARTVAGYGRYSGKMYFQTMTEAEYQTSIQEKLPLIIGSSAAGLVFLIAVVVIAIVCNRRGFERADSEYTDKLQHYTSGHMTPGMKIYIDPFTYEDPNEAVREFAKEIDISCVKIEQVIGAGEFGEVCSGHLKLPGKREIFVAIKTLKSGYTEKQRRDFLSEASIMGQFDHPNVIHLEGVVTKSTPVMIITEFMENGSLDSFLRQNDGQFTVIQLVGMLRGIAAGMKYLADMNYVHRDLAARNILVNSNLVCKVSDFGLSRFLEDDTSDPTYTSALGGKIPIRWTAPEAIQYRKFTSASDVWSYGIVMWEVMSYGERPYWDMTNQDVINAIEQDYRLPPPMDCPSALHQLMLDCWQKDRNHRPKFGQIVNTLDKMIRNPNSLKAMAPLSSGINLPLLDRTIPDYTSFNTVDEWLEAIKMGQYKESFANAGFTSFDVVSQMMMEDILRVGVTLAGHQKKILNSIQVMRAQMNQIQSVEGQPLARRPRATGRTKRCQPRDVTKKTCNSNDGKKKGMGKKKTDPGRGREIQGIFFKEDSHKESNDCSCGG
The following applies: at 0.1 µM.

Sequence of Epidermal growth factor receptor (Homo sapiens), P00533 [L858R,T790M] (P00533 whole entry T790M/L858R, looked up): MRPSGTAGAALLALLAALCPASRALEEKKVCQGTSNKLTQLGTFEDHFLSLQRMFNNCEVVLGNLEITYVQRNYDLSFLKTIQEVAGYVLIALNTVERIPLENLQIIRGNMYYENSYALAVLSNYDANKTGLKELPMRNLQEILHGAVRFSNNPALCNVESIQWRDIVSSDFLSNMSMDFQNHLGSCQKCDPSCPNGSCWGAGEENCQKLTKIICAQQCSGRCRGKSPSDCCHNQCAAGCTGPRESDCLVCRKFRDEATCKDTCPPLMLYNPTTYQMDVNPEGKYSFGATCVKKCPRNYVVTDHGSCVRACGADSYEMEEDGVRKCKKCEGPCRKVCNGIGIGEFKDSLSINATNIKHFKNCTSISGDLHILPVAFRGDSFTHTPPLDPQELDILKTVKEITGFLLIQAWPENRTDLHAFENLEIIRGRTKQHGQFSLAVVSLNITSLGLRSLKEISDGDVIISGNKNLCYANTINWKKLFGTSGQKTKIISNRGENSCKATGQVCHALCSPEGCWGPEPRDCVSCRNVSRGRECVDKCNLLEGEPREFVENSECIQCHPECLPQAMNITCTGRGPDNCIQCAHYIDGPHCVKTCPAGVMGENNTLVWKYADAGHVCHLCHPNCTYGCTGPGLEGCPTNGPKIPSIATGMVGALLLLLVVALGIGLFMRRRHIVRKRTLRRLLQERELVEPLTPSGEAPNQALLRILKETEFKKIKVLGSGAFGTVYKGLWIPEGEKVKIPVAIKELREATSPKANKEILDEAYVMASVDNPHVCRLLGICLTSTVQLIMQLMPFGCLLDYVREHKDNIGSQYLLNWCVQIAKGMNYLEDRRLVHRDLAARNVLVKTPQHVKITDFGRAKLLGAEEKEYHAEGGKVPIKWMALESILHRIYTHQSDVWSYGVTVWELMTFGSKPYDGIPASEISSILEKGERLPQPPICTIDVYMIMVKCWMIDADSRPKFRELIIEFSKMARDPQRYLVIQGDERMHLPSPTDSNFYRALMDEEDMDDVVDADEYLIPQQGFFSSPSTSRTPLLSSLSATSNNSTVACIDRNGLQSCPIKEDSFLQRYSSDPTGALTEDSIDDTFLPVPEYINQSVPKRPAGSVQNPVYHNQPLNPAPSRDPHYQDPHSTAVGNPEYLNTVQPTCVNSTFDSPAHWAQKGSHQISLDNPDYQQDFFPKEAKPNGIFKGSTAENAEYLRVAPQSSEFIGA
Sequence of Tyrosine-protein kinase CSK (Homo sapiens) (P41240 2-450 limits assumed): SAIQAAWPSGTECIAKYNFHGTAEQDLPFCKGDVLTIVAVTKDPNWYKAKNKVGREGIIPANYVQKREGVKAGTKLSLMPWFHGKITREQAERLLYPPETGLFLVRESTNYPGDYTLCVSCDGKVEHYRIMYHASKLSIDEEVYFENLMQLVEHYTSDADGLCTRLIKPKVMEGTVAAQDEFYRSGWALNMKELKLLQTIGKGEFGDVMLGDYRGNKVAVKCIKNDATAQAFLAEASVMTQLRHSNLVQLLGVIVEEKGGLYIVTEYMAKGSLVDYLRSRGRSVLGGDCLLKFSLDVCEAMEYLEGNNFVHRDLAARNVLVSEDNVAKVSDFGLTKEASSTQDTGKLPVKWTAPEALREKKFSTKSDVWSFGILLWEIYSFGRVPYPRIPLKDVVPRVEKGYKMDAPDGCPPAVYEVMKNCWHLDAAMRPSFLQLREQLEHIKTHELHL
Sequence of Ephrin type-A receptor 4 (Homo sapiens) (P54764 whole entry): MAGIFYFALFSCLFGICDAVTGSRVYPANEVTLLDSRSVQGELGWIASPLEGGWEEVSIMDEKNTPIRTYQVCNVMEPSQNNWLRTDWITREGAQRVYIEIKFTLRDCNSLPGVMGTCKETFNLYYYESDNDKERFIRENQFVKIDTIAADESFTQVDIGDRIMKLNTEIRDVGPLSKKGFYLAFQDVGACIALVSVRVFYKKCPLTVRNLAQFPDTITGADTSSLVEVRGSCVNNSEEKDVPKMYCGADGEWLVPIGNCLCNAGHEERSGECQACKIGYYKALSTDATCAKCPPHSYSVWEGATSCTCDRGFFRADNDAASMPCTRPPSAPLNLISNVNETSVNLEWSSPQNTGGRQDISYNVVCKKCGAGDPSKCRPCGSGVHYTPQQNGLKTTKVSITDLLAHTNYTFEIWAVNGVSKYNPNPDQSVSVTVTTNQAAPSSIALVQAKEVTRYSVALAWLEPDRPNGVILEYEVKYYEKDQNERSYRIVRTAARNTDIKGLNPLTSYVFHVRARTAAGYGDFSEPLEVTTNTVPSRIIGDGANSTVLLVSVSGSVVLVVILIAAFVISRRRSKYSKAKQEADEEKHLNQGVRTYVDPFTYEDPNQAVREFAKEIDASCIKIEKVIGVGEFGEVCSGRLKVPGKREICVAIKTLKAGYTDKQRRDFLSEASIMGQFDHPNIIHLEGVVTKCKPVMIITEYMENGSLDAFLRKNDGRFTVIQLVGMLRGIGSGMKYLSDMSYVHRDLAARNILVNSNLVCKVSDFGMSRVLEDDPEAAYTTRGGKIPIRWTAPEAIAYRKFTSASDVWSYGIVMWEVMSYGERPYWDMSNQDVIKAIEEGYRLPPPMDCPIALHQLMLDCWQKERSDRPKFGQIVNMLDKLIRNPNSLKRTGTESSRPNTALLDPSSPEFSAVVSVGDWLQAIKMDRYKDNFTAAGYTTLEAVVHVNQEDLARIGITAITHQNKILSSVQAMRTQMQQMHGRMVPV
Sequence of Epidermal growth factor receptor (Homo sapiens) (P00533 whole entry): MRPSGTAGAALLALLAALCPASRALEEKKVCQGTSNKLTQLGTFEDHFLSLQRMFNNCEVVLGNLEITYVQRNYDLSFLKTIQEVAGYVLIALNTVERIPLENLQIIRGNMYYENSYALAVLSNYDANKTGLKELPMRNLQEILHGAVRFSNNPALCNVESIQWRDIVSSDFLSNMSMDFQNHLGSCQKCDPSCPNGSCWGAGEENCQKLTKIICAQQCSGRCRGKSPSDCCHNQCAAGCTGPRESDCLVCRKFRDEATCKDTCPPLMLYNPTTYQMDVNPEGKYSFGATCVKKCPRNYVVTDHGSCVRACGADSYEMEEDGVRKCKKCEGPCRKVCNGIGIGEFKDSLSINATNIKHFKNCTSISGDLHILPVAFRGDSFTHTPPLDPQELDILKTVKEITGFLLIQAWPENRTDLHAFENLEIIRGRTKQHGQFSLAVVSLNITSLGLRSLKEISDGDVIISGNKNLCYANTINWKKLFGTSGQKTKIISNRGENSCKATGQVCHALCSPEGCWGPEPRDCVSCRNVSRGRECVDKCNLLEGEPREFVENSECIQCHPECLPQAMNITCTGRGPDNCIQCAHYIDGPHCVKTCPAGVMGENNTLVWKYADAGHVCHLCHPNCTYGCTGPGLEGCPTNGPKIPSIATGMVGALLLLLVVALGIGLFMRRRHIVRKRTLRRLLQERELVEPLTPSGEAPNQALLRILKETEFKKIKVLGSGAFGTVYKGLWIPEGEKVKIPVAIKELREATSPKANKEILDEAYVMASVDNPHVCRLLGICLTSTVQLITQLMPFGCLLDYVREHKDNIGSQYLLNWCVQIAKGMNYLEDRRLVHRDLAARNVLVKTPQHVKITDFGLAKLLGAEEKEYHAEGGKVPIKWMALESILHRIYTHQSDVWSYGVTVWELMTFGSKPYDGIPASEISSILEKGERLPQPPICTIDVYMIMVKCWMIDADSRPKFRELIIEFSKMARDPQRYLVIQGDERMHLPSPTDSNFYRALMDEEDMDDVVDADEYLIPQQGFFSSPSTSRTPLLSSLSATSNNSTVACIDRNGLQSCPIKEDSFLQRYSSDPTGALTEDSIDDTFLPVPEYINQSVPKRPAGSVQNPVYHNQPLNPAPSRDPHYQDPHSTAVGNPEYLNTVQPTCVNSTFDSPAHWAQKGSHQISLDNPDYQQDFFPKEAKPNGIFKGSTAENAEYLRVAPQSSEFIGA
Sequence of Ephrin type-A receptor 2 (Homo sapiens) (P29317 whole entry): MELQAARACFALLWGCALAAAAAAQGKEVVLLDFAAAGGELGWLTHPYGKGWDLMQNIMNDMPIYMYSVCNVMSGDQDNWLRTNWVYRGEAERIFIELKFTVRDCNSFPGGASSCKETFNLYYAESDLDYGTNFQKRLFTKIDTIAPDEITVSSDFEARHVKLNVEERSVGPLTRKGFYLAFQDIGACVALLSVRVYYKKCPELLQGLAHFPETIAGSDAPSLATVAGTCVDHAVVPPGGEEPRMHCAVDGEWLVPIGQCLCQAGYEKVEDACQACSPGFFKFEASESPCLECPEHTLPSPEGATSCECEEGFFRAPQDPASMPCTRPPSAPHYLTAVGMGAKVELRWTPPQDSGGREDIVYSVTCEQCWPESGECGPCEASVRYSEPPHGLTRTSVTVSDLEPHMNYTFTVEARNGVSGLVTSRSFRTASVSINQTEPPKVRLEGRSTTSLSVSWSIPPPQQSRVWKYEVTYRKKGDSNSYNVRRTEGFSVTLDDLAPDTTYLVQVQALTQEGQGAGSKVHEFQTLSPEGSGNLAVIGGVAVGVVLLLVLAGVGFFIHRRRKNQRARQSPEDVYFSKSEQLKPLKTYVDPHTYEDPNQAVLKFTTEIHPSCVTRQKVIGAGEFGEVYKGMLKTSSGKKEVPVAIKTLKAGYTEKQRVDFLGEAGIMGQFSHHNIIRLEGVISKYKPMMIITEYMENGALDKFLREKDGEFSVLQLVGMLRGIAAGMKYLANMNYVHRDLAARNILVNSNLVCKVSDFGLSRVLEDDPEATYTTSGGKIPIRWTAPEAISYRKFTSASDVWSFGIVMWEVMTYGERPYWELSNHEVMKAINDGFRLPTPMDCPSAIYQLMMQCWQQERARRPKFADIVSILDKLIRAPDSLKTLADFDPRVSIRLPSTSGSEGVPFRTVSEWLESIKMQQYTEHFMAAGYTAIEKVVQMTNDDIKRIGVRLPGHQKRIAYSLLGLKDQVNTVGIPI

As a reminder, the inhibition is the drop in the measured response relative to a control, in per cent. As to `O=C(Nc1n[nH]c2cc(-c3cc(F)ccc3F)ccc12)C1CC1`, the inhibition is 2.29% in [1]; 2.61% in [2]; 4.77% in assay [3]; 1.18% in assay [4]; 2.02% in assay [5]; 1.19% in assay [6]. The inhibition is 3.64% in [7]; 2.35% in [8]; -0.56% in [9]; 0.87% in assay [10]; 1.25% in [11]; 3.1% in assay [12]. Further, the inhibition in assay [13] is 2.41%; in [14], -2.28%; in assay [15] it was -0.08%; in assay [16] it was 1.66%; in assay [17], 4.19%; in [18] it was 5.23%. Besides, the figures for the inhibition in assay [19] and in [20] were 3.94% and 6.32%, respectively.
Consider `O=C(Nc1n[nH]c2nc(-c3ccco3)ccc12)C1CC1`, for which the inhibition in assay [1] is 4.82%; in [2], 5.94%; in [3], 7.53%; in assay [4], 2.44%; in assay [5], 4.53%; in assay [6] it was -0.69%. Besides, the inhibition in assay [7] was 4.35%; in [8] it was 1.04%; in [9] it was 1.77%; in [10] it was 0.31%; in assay [11], -1.02%; in assay [12] it was 0.52%. Besides, the inhibition is -1.34% in assay [13]; -1.58% in assay [14]; 2.15% in assay [15]; 1.58% in [16]; 2.28% in assay [17]; 6.1% in [18]. Moreover, the inhibition in assay [19] was 7.98%; in assay [20], 6.87%.
For the molecule `Fc1ccc(-c2ncn(C3CCNCC3)c2-c2ccnc(Oc3ccc4c(c3)OCO4)n2)cc1`, the inhibition in assay [1] stood at 6.08%; in assay [2] it was 6.32%; in assay [3] it was 7.88%; in assay [4], 5.59%; in assay [5], 13.1%; in [6], 4.4%. Further, the inhibition in assay [7] came to 18.7%; in assay [8] it was 3.06%; in assay [9], 10.2%; in assay [10], 2.39%; in assay [11] it was 6.05%; in assay [12], 1.3%. Besides, the inhibition worked out at 7.04% in assay [13]; 3.08% in assay [14]; 2.37% in [15]; 3.63% in [16]; 10.3% in assay [17]; 11.3% in [18]. In addition, the inhibition in [19] was found to be 15.4%; in assay [20] it was 10.6%.
Consider `CS(=O)(=O)CCNCc1cc(-c2cc3c(Nc4ccc(OCc5cccc(F)c5)c(Cl)c4)ncnc3s2)cs1`, for which the inhibition was 4.58% in assay [1]; 4.67% in assay [2]; 6.01% in assay [3]; 61.5% in assay [4]; 83.7% in assay [5]; 18.1% in [6]. The inhibition in [7] came out at 61.2%; in assay [8] it was 31.4%; in assay [9], 57.8%; in [10] it was 0.98%; in assay [11], 6.23%; in assay [12], 1.25%. The inhibition in [13] is 6.55%; in assay [14], 0.54%; in [15], -0.67%; in [16], 1.87%; in assay [17], 2.18%; in assay [18] it was 8.11%. Besides, the inhibition in assay [19] worked out at 10.4%; in [20], 12.3%.
`NC(=O)Cc1ccccc1Oc1nccc(-c2c(-c3ccc(F)cc3)ncn2C2CCNCC2)n1`: the inhibition in assay [1] was 0.29%; in [2], 0.48%; in [3] it was 0.75%; in assay [4], 2.22%; in assay [5] it was 4.51%; in assay [6], 2.34%. Further, the inhibition is 8.03% in assay [7]; 1.25% in assay [8]; -0.04% in assay [9]; 0.99% in assay [10]; 0.65% in [11]; 0.76% in assay [12]. The inhibition is 4.08% in assay [13]; -0.02% in assay [14]; -0.27% in assay [15]; 2.08% in assay [16]; 3.17% in assay [17]; 5.89% in assay [18]. For the same molecule, the inhibition in assay [19] was -0.14%; in [20], 6.12%.
Regarding `O=C1Nc2ccccc2/C1=C/Nc1ccc(-n2cncn2)cc1`, the inhibition in assay [1] is 7.33%; in assay [2], -0.37%; in [3], 0.37%; in assay [4] it was 4.22%; in [5] it was 4.08%; in assay [6], 2.81%. The inhibition in assay [7] came out at 4.05%; in [8] it was 3.11%; in assay [9], 4.38%; in assay [10], 2.21%; in assay [11] it was 4.3%; in [12] it was 2.89%. Besides, the inhibition in assay [13] was 1.3%; in [14], 1.55%; in assay [15], 1.91%; in [16], 2.74%; in assay [17] it was 4.04%; in assay [18] it was 4.98%. Further, the results for the inhibition in [19] and in [20] were 12.3% and 3.5%, respectively.

Source of the values: ChEMBL document CHEMBL1961873, “Compounds: GSK PKIS; Assays: Nanosyn kinase panel” (2012).
